Shown is part of a subset that was picked to be rich in hits.
LmPK inh – blocks Leishmania mexicana pyruvate kinase activity | 290,000 compounds, 0.37% hits | AID 1721 | Q27686 | Potency, µM (series often up to 57.5 µM), without a hit: at the top dose activity change, negative = inhibition, usual class: inhibitors | purified LmPK, Kinase-Glo ATP luminescence, 1 h; note: potency is the fitted concentration of half-maximal effect; % is set by controls: 0 for no effect and ±100 for the full control effect
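Pyruvate kinase activity monitored as ATP production (luciferase luminescence). Conditions: 0.1 nM enzyme, 0.5 mM PEP, 0.1 mM ADP, 1 h, RT; normalized against uninhibited and no-enzyme wells.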
Tb PYK inh – blocks Trypanosoma brucei pyruvate kinase; TbPYK enzyme, Kinase-Glo Plus ATP luminescence, 45 min; Potency, µM (doses to about 76.8 µM), inactives show top-dose activity, negative = inhibition, actives largely listed as inhibitors; 410,000 compounds, 0.12% hits; AID 624173; note: potency is the fitted concentration of half-maximal effect; % is set by controls: 0 for no effect and ±100 for the full control effect; nearly all actives have a fitted effect of over 50% in size
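Screened from lowest to highest concentration, compounds were pinned into TbPYK/substrate mixtures, and ADP (130 uM final) was added. Plates sat at room temperature for 45 min prior to Kinase-Glo Plus detection by luminescence.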
Cycloheximide cs – affects cycloheximide protein synthesis inhibition readout, counter-screen | max response, % | cell reporter, cycloheximide protein synthesis inhibition counterscreen | 300,000 compounds, 12% hits | AID 2314; in the data active = max response mostly above about 13%, no sharp cut-off; inactive = mostly below about 14%; note: read at 38.3 µM for the half of the compounds with a filed dose; 0% is about no effect
Shiga inhibitor – Shiga toxin inhibition; inhibition, % at 38.7 µM; Vero cells, Shiga toxin protein synthesis inhibition reporter; 290,000 compounds, 9.2% hits; AID 2315; in the data active = inhibition mostly above about 28%, no sharp cut-off; inactive = mostly below about 43%; note: 0% is about no effect
Sm TGR block – blocks Schistosoma mansoni thioredoxin glutathione reductase; Q962Y6; purified TGR, DTNB reduction, TNB absorbance 405 nm; Potency, µM (doses to about 114 µM), for the others: at the top dose activity change, negative = inhibition, actives largely listed as inhibitors; 360,000 compounds, 3% hits; AID 485364; note: potency is the fitted concentration of half-maximal effect; % is set by controls: 0 for no effect and ±100 for the full control effect; nearly all actives have a fitted effect of over 60% in size
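Kinetic colorimetric format: TGR-catalysed, NADPH-driven DTNB reduction monitored via TNB absorbance. Enzyme dispensed at 20 nM; compound exposure 15 min at room temperature before reaction start.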
Giardia FBPA inh – Giardia lamblia aldolase inhibition; 290,000 compounds, 0.71% hits; Potency, µM (doses to about 59.6 µM), without a hit: top-dose activity, negative = inhibition, most hits filed as inhibitors; purified Giardia FBPA; A8B2U2; note: potency is the fitted concentration of half-maximal effect; % is set by controls: 0 for no effect and ±100 for the full control effect; nearly all actives have a fitted effect of over 55% in size
Target sequence (A8B2U2 whole entry, looked up): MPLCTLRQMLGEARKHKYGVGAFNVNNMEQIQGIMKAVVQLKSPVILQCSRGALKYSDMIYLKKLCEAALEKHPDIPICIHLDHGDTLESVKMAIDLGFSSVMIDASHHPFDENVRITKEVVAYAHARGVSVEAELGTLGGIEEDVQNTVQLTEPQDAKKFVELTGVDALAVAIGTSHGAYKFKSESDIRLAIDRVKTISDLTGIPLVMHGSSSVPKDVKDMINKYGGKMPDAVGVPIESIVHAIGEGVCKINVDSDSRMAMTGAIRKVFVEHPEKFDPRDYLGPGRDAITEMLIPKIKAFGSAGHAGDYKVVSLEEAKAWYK
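40 nM FBPA preincubated 10 min at RT with compound (up to 57.5 uM final), then substrate plus GAPDH/TPI/NAD/arsenate coupling and diaphorase/resazurin added. Fluorescence read after 20 min at RT, 525/598 nm.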
An asterisk follows results filed as active; u = inconclusive; x = not tested or not shown; [ ] = another dose, or the depositor's remark. Unless noted, calls come from the whole dose curve; as a rule, active = well fitted curve in the direction sought with a large enough effect; inconclusive = small, poorly fitted or top-dose-only effect, or another doubt; inactive = no such curve, though single readings can be large; an effect the other way counts as inactive or inconclusive.

SMILES	LmPK inh	Tb PYK inh	Cycloheximide cs	Shiga inhibitor	Sm TGR block	Giardia FBPA inh
COc1cc(C2N=C(c3ccccc3)NO2)cc(Br)c1O (configuration not stated)	1.3%	-5.2%	10.2*	19.4	-1.8%	-6.8%
COc1cc([C@@H]2Oc3cc([C@H]4Oc5cc(O)cc(O)c5C(=O)[C@H]4O)ccc3O[C@H]2CO)ccc1O	x	x	x	x	x	-9.4%
Cc1cccc(N2C(=O)CC(N3CCOCC3)C2=O)c1 (configuration not stated)	0.1%	-7.6%	13.8	-3.1	50.1µM*	2.4%
COc1ccc(-c2noc(CCCC(=O)Nc3cccnc3)n2)cc1OC	7.0%	7.7%	-2.2	5.5	-0.3%	-0.9%
Cc1ccc2nc(CCCc3nc4ccc(C)cc4[nH]3)[nH]c2c1	-0.3%	4.9%	-0.8	1.8	1.3%	-2.5%
CC(C)CCNC(=O)c1cn(C)c2ccc(S(=O)(=O)N3CCOCC3)cc2c1=O	x	0.2%	x	x	-8.9%	x
COC(=O)c1ccc(OCC2c3cc(OC)c(OC)cc3CCN2C(=O)Cc2ccc(OC)cc2)cc1 (configuration not stated)	x	1.2%	x	x	4.4%	x
COc1ccc(-n2c(C)nc3cc(C(=O)NC4CCCC4)ccc32)cc1	x	-5.0%	x	x	-2.3%	x
COc1ccccc1NC(=O)CSc1nc(O)c(C/C=C/c2ccccc2)c(=O)[nH]1	x	0.1%	x	x	-4.4%	x
COc1ccc(/C(N)=N/OC(=O)C2CCCCC2)cc1OC	-4.6%	-1.9%	50.2*	78.2*	-0.7%	x
CC(C)(C)NC(=O)c1cccc(NC(=O)c2ccco2)c1	1.0%	-0.3%	13.1	41.4	5.3%	6.9%
COCC(=O)Nc1c(C(=O)Nc2ccc3c(c2)OCO3)oc2ccccc12	0.2%	1.6%	6.7	10.5	-10.8%	-1.8%
CCn1nnc(NC(=O)COc2ccc([N+](=O)[O-])cc2)n1	-2.2%	-4.1%	19.0*	22.9	-3.8%	0.9%
CSc1ccc(CNC(=O)CN2C(=O)C3CCCCN3c3ccc(C(=O)N4CCCC4)cc32)cc1 (configuration not stated)	x	12.2%	x	x	1.7%	x
CCn1c(=O)c2cc(C(=O)N(C)c3cc(C)ccc3C)sc2c2ccccc21	x	7.2%	x	x	-0.2%	x
CCOC(=O)c1cccc(NC(=O)CCS(=O)(=O)c2ccc3c(c2)CC(=O)N3C)c1	x	0.4%	x	x	-10.5%	x
Cc1occc1C(=O)NNC(=O)c1ccccc1Br	-8.4%	-14.1%	12.5	27.8*	-1.8%	-2.7%
O=C1C2C3C=CC(C4CC34)C2C(=O)N1/N=C/c1cccs1 (configuration not stated)	4.3%	-9.9%	51.4*	48.7*	3.6%	-8.7%
O=C(NCc1ccco1)c1ccc(Cn2c(SCc3ccc(F)cc3)nc3cccnc32)cc1	x	-0.3%	x	x	u	x
Cc1ccc(C(c2cccc(Br)c2)c2c(C)[nH]c3ccccc23)s1 (configuration not stated)	x	-5.1%	x	x	25.1µM*	x
CC(NC(=O)c1cccc(S(=O)(=O)N2CCN(C)CC2)c1)c1ccc(Cl)cc1Cl (configuration not stated)	x	-10.5%	x	x	-3.6%	x
CCOC(=O)c1sc(=NC(=O)c2ccc(OC)c(OC)c2)n(C)c1C	-0.9%	-0.1%	37.2	85.5*	2.4%	2.4%
CN(C)c1ccc(-c2nnn(Cc3ccccc3Br)n2)cc1	2.1%	-12.3%	17.4*	26.9	-14.3%	3.7%
Cc1cc(C(=O)N2CCc3ccccc3C2)no1	-2.3%	-5.9%	18.9*	13.0	-2.1%	x
CCN(CC)CCCN1C(=O)C(=O)/C(=C(/O)c2ccc3c(c2)OCCO3)C1c1ccc(C)o1 (configuration not stated)	6.8%	x	-0.6	48.2	50.1µM*	-0.4%
SMILES	LmPK inh	Tb PYK inh	Cycloheximide cs	Shiga inhibitor	Sm TGR block	Giardia FBPA inh
O=C(CC1OC(=O)c2ccccc21)Nc1ccc(Cl)c(S(=O)(=O)N2CCCCC2)c1 (configuration not stated)	x	3.7%	x	x	-24.0%	x
COc1ccc(SCC(CC(C)C)N2CCN(CCc3ccccc3)CCC2=O)cc1 (configuration not stated)	x	x	55.8*	56.9*	x	-0.1%
O=C(COc1ccc(F)cc1)Nc1nccs1	u	-12.1%	33.0*	50.8*	0.2%	-7.2%
N#Cc1nc(COc2ccccc2F)oc1NCCCn1ccnc1	2.4%	-1.2%	12.6	-4.2	25.1µM*	1.7%
CCOC(=O)c1ccc(N/C=C/C(=O)C(C)(C)C)cc1	3.3%	-15.1%	50.5*	90.1*	x	-5.0%
Cn1cc(C(=O)C(=O)NC2CC2)c2ccccc21	x	-7.2%	x	x	x	x
Cc1ccc(S(=O)(=O)n2nc(OC(=O)c3ccccc3F)cc2N)cc1	10.8%	-6.1%	-1.8	-9.8	15.8µM*	1.1%
CCOc1ccc(C(=O)CCc2nc3ccccc3s2)cc1	2.7%	-1.2%	22.1*	62.1*	8.7%	-6.5%
CCCCN(C)c1nnc(NC(=O)Nc2cccc(C(C)=O)c2)s1	x	-3.4%	x	x	-10.9%	x
CSc1ccccc1OCc1cc(C(=O)NC2CCc3ccccc32)no1 (configuration not stated)	-0.3%	-20.3%	9.5	8.6	1.4%	-6.0%
O=C(CCn1c(=O)c2cccn2c2ccc(F)cc21)NCCc1ccccc1Cl	x	3.7%	x	x	2.6%	x
COc1ccc(Cl)cc1NC(=O)Cn1cc(C(=O)c2ccncc2)c(=O)c2cc(C)ccc21	x	-5.6%	x	x	0.2%	x
CC1CCCC(NC(=O)CN(C)CC(=O)Nc2cccc(F)c2)C1C (configuration not stated)	x	1.1%	x	x	-0.2%	x
COc1ccc(NC(=O)/C=C/c2ccccc2)cn1	-7.4%	22.1%	34.7*	86.1*	4.3%	-26.2%
Cc1scc(C(=O)N/N=C/c2ccc(Cl)s2)c1C	0.9%	-1.9%	46.8*	50.1*	1.3%	-1.3%
C=C(C)Cn1c(SCC(=O)Nc2cc(C)ccc2C)nc2sc3c(c2c1=O)CCCC3	x	1.3%	x	x	-12.2%	x
CCCc1nc2c(sc3nc4c(cc32)COC(C)(C)C4)c(=O)n1Cc1ccco1	-1.0%	-27.4%	0.9	-3.6	35.5µM*	-5.9%
O=C(NNC(=O)c1ccc[nH]1)c1cccc(C(F)(F)F)c1	-2.8%	0.0%	-2.0	8.4	-5.1%	x
CCCC(O)c1nc2ccccc2n1CCCOc1ccc(Cl)cc1 (configuration not stated)	x	1.1%	x	x	2.2%	x
CCOc1ccc(NC(=O)CC2C(=O)N(c3ccccc3)C(=O)N2Cc2ccco2)cc1 (configuration not stated)	-0.4%	-1.5%	-6.4	-11.7	44.7µM*	-0.3%
COn1c(-c2ccc(C)cc2)nc2ncccc21	-8.3%	-12.9%	20.9*	30.4	10.3%	-1.1%
O=C1NC(=O)C(=Cc2ccc(OCCOc3ccc([N+](=O)[O-])cc3)cc2)C(=O)N1	-4.9%	u	9.2	11.5	15.8µM*	-9.9%
